# High-throughput results deposited in PubChem BioAssay by National Center for Advancing Translational Sciences (NCATS).
# D2 ag-1: agonists of human D2 dopamine receptor; P14416; HEK293 T-REx D2 cells, calcium flux agonist mode; activation, % at 2 µM; 340,000 compounds, 0.53% hits; AID 485358;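 active = activation over 3 SD above normal in the single-dose calcium agonist read, cut at about 30% in these data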
#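 Tetracycline-induced HEK293 T-REx cells with force-coupled D2 receptor, plated overnight at 30 C, loaded with no-wash calcium dye. After a 10 s baseline, compound was pin-added and calcium flux read kinetically for 180 s; calcium rises flagged agonists.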
# D2 antag: antagonists of human D2 dopamine receptor; inhibition, % at 10 µM; AID 485344; 340,000 compounds, 2% hits; HEK293 TREx D2 cells, calcium flux, dopamine EC80; P14416; in the data active = inhibition above about 30%; inactive = below that, where a call was filed
#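 Measurement of antagonist activity uses fluorescent calcium dye in inducible HEK293 T-REx D2 cells: 10 s baseline, compound addition with 180 s read, EC80 dopamine addition with a further 180 s read.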
# B2AR arrestin: beta2AR (human) beta-arrestin recruitment activity. P07550. beta-arrestin recruitment to beta2AR, cell-based reporter. Potency, µM (series often up to 46.1 µM), usual class: activators. 330,000 compounds, 0.02% hits. AID 492947; note: nearly all actives have a fitted effect of over 65% in size
# D2 PAM-1: positive allosteric modulators of human D2 dopamine receptor. P14416. HEK293 T-REx D2, calcium flux, EC20 dopamine potentiation. 340,000 compounds, 0.34% hits. potentiation, % at 10 µM;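 active = potentiation over 3 SD above the plate norm, cut at about 30% in these data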
#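 Potentiation of an EC20 dopamine calcium response is measured in a force-coupled, tetracycline-inducible Hek293 Trex D2 line. Compound-only kinetic reads over 180 s flag agonists before dopamine addition.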
# D2 PAM-2: potentiates the human D2 dopamine receptor allosterically. P14416. DiscoveRx D2 beta-arrestin cells, luminescence, 90 min; 100% = 57 uM dopamine signal. potentiation, % (test concentration not listed). 360,000 compounds, 0.23% hits; in the data active = potentiation above about 50%; inconclusive = mostly about 30% to 49%
#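 D2 cells co-treated with compound plus 50 nM dopamine (EC20) for 90 min at 37 deg C to detect potentiation. Beta-arrestin recruitment was read as enzyme-fragment luminescence after 1 h at ambient temperature. Full response was set by 57 uM dopamine.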
# D2 ag-2: agonists of human D2 dopamine receptor (beta-arrestin); DiscoveRx PathHunter D2 beta-arrestin, luminescence, 90 min; 100% = 57 uM dopamine signal; 360,000 compounds, 0.084% hits; activation, % (test concentration not listed); P14416; in the data active = activation above about 40%; inconclusive = between about 15% and that limit
#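 DiscoveRx PathHunter D2 beta-arrestin cells (2,100/well) attached overnight, then compound-stimulated 90 min at 37 C in HBSS/10 mM HEPES/0.1% Tween-20 buffer; beta-galactosidase complementation read by luminescence after 1 h at ambient temperature. Dopamine 57 uM final (EC100) as control.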
# D3 arrestin ag: activates human D3 dopamine receptor beta-arrestin recruitment; Potency, µM (titrated, usually from 76.9 µM), most hits filed as activators; AID 720506; 2,300 compounds, 4% hits; DiscoveRx D3 beta-arrestin cells, luminescence, 90 min; shares compounds with D2 ag-1; note: nearly all actives have a fitted effect of over 70% in size
# Target sequence (P35462 whole entry, looked up): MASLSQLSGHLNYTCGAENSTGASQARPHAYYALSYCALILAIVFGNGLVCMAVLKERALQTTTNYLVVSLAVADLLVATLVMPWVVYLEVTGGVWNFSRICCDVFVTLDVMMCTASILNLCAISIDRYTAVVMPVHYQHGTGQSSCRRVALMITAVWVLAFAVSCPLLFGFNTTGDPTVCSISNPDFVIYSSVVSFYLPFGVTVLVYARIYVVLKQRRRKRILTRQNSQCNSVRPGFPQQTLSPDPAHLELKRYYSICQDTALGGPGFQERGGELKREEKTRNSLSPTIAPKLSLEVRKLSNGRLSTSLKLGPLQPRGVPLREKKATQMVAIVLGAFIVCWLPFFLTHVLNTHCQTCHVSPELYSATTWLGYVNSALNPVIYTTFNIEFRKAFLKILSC
# D2 ag-3: D2 receptor agonism, beta-arrestin counterscreen | AID 720507 | 2,300 compounds, 5.9% hits | DiscoveRx PathHunter D2 beta-arrestin, luminescence, 90 min; response scale: percent relative to full dopamine signal | shares compounds with D2 ag-1 | Potency, µM (titrated, usually from 76.9 µM), actives largely listed as activators; note: nearly all actives have a fitted effect of over 70% in size
# A number is an active result; n = inactive; u = inconclusive; x = no result shown. Most compounds without a hit are left out; they make up all but 2.4% or so of the library. Unless noted, calls come from the whole dose curve; as a rule, active = well fitted activation curve with a large enough effect; inconclusive = small, poorly fitted or top-dose-only effect; inactive = flat fitted curve, though single readings scatter.
SMILES,D2 ag-1,D2 antag,B2AR arrestin,D2 PAM-1,D2 PAM-2,D2 ag-2,D3 arrestin ag,D2 ag-3
CC1=C(C)CC(C(=O)Nc2nc(-c3ccc(F)cc3)c(C)s2)C(C(=O)O)C1 (centres undefined),n,n,n,n,n,n,x,x
Cc1cc(NC(=O)COc2coc(CN3CCN(c4ccccc4F)CC3)cc2=O)no1,62,n,n,n,n,n,n,u
CCN(CC)CCCNC(=O)c1oc2ccc3c(c2c1C)C(O)CC(C)(C)O3 (centres undefined),n,n,n,n,n,n,x,x
CN(CCNC(=O)c1ccc(CS(=O)(=O)c2ccc(Br)cc2)o1)CCc1ccccc1,53,n,n,n,n,n,n,n
COc1ccccc1CCNC(=O)C1(C)CC1(Cl)Cl (centres undefined),n,n,n,x,n,n,x,x
O=C(CN1CCN(c2ccccc2)CC1)Nc1ccc(-n2cnnn2)cc1,69,51,n,n,n,n,u,u
COc1cc2[nH]c3c(=O)n4c(nc3c2cc1OC)SCCC4,n,n,n,n,n,n,n,n
N#Cc1ccsc1NC(=O)CN1CCN(c2ccccn2)CC1,41,31,n,n,n,u,u,u
CCc1nnc(NC(=O)CSc2nnc(Cc3ccccc3)o2)s1,n,n,n,n,n,n,x,x
Cc1csc(CNC(=O)C2CCC(=O)N(CCc3cccc(F)c3)C2)n1 (centres undefined),n,n,n,n,n,n,x,x
O=C(C[n+]1cccc(CNC(=O)c2ccc(OC(F)F)cc2)c1)Nc1ccc(F)cc1,n,n,n,n,n,n,x,x
CCOc1ccc(Br)cc1S(=O)(=O)NC1CC(C)(C)NC(C)(C)C1,n,n,n,n,n,n,n,n
O=C1CCN(Cc2ccccc2)CCN1[C@H](COc1ccccc1)Cc1ccccc1,n,n,n,n,n,n,x,x
CCN(CC(=O)Nc1ccc(NC(C)=O)cc1)C(=O)c1ccccc1SCC(=O)N1CCCC1,x,x,n,x,n,n,n,n
CCCCNC(=O)CSc1nc2ccccc2nc1Cc1ccc(C)cc1,n,x,x,n,x,x,x,x
CC1CC(C)CN(CCOc2ccc(Cl)cc2Cl)C1 (centres undefined),x,x,n,x,n,n,x,x
CCOC(=O)C1=C(COC(=O)CCOc2ccc(C)cc2)NC(=O)NC1C (centres undefined),n,n,n,n,n,n,x,x
COc1ccc(OC)c(CCNC(=O)Cn2ccc3cc(S(=O)(=O)N4CCCC4)ccc32)c1,n,n,n,n,n,n,x,x
CNc1nc(N)c([N+](=O)[O-])c(Nc2cccc(F)c2)n1,n,n,n,n,n,n,n,n
COc1ccccc1Nc1nc(N)nc(CN2CCN(c3ccccc3)CC2)n1,52,44,n,n,n,n,n,n
O=C(c1ccnc(Cl)c1)N1CCCC(N2CCN(c3ccccc3F)CC2)C1 (centres undefined),n,n,n,n,n,n,n,n
CN(Cc1ccc(Cl)cc1)C(=O)c1ccccc1SCC(=O)N1CCCC1,x,x,n,n,n,n,n,n
COc1ccccc1CNC(=O)COC(=O)c1ccc(N2CCCC2=O)cc1,n,n,n,n,n,n,n,n
O=C(CN1CCN(c2ccccc2)CC1)c1ccc2cc[nH]c2c1,84,90,n,n,n,n,n,n
CN(C)c1ccc(CNC(=O)c2ccc3nc(CCc4ccccc4)oc3c2)cc1,n,x,x,n,x,x,x,x
SMILES,D2 ag-1,D2 antag,B2AR arrestin,D2 PAM-1,D2 PAM-2,D2 ag-2,D3 arrestin ag,D2 ag-3
Cc1ccc(C(=O)N2CCCC(CCC(=O)N3CCN(c4ccccn4)CC3)C2)cc1 (centres undefined),n,n,n,n,n,n,x,x
O=C(NCCN1CCN(c2ccccc2)CC1)Nc1ccccc1Br,59.2,76.0,n,n,n,n,n,n
O=C(N/N=C/c1ccc(N2CCOCC2)c([N+](=O)[O-])c1)c1ccc(F)cc1,n,n,n,n,n,n,x,x
COc1ccc(Cn2nnnc2CN2CCc3ccccc3C2)cc1,57,34,n,n,n,u,n,u
O=C(O)C1CC=CCC1C(=O)Nc1ccc(N2CCN(Cc3ccccc3)CC2)cc1 (centres undefined),64,n,n,n,n,n,n,n
Cc1cc2oc(=O)cc(CN3CCCCC3C)c2cc1Cl (centres undefined),n,n,n,n,n,n,x,x
Cc1ccnc(SCC(=O)n2c3c(c4ccccc42)CC(C)CC3)n1 (centres undefined),n,n,n,n,n,n,x,x
CN1CCN(C(=O)COCc2cc(-c3ccc4c(c3)OCO4)on2)CC1,n,n,n,n,n,n,x,x
O=C(N/N=C/c1cn[nH]c1-c1ccc(Cl)cc1)c1ccc([N+](=O)[O-])cc1,n,n,n,n,n,n,x,x
O=S(=O)(c1cccc(NC(=S)Nc2ccc(Br)cc2Cl)c1)N1CCOCC1,n,38,n,n,n,n,x,x
CC(C)(C)c1nnc(NC(=O)C2CCN(c3ncccn3)CC2)s1,n,n,n,n,n,n,x,x
O=C(CCN1C(=O)CSc2ccccc21)Nc1cccc(C(F)(F)F)c1,n,n,n,n,n,n,x,x
COc1ccc(C(=O)O)cc1NC(=S)NC(=O)CSc1ccc(Cl)cc1,n,n,n,n,n,n,n,n
CCOC(=O)C1=C(Nc2cccc(Cl)c2)OCC1=O,n,n,n,n,n,n,x,x
Cc1cc(C)n(-c2ccc([N+](=O)[O-])cc2)n1,n,34,n,n,n,n,x,x
CCCN1CCC(=O)N([C@H](COc2ccccc2)Cc2ccccc2)CC1,n,39,n,n,n,n,x,x
COC(=O)C1CCN(Cc2cc(=O)oc3cc(C)c(Cl)cc23)CC1,31,n,n,n,n,u,3.2µM,n
Cc1ccc(NC(=O)c2ccc(NCCCN3CCC(C)CC3)c([N+](=O)[O-])c2)cc1F,n,n,n,n,n,n,n,n
COC(=O)C1=COC(C)C2CN3CCc4c([nH]c5ccccc45)C3CC12 (centres undefined),n,n,n,n,n,n,x,x
O=C(COc1coc(CN2CCN(c3ccccc3F)CC2)cc1=O)Nc1ccccc1,x,x,n,x,n,n,x,x
